# This is a sample that favours compounds with a hit; in the whole collection about 1.5% have one here.
# CRFR2-BP antag: blocks CRF-induced signaling of the CRF-BP/CRF-R2 complex. HEK293 CRF-R2/CRF-BP, CRF-induced calcium fluorescence. inhibition, % at 11.8 µM. AID 588475. 350,000 compounds, 0.59% hits;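 active = inhibition of the ligand-induced calcium signal above about 50% at the single tested concentration, limit read from the data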
# NTR1 ag: NTR1 (human) agonism. P30989. NTR1-U2OS beta-arrestin-GFP spot imaging, agonist mode. activation, % at 20 µM. 330,000 compounds, 0.17% hits. AID 493036;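 active = activation at or above 40% of the spot to cytoplasm intensity ratio, with at least 20 cells analyzed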
# Target sequence (P30989 whole entry, looked up): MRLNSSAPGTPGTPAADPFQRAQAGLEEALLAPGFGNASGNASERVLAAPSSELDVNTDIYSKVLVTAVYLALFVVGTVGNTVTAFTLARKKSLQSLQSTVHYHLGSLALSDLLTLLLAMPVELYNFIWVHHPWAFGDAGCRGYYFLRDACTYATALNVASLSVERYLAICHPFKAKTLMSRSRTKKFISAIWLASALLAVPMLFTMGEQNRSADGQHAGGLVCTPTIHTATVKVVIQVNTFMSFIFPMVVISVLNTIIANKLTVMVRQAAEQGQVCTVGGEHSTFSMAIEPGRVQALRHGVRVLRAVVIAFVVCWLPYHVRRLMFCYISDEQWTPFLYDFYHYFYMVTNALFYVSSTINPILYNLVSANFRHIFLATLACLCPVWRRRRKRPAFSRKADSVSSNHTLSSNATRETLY
# V-ATPase pHluor: yeast V-ATPase proton transport regulation by pHLuorin | S. cerevisiae, pHLuorin cytosolic pH fluorescence | response, % at 10 µM | 350,000 compounds, 0.37% hits | AID 504577; in the data active = response mostly above about 7.3%, no sharp cut-off; inactive = mostly below about 5.4%; also: actives read high
# CRFBP-R2 agonist: CRF-BP/CRF-R2 complex agonism. HEK293 CRF-R2/CRF-BP, calcium dye fluorescence (FLIPR); percent of saturating CRF peptide response. activation, % at 13.2 µM. 350,000 compounds, 0.46% hits. AID 588473;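 active = activation of at least 50%, plus an integration ratio under a set limit after plate pattern correction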
# NTR1 ag conf: NTR1 (human) agonism, confirmed; activation, % at 20 µM; 480 compounds, 38% hits; shares compounds with NTR1 ag; NTR1-U2OS beta-arrestin-GFP translocation imaging;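 active = mean activation at 20 µM of at least 40%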
# A number is an active result; n = inactive; x = no result shown.
SMILES,CRFR2-BP antag,NTR1 ag,V-ATPase pHluor,CRFBP-R2 agonist,NTR1 ag conf
CN1CCN(S(=O)(=O)c2ccc(N(C)Cc3c(F)cccc3Cl)nc2)CC1,n,n,n,n,x
COc1ccc(/C=C2\Oc3cc(OCC(N)=O)ccc3C2=O)cc1OC,n,n,n,n,x
Cc1ccc(S(=O)(=O)Nc2ccc3c4c(cccc24)CC3)c(C)c1,n,41.2,n,n,n
O=C(Nc1ccccc1)Nc1ccc(O)c2ccccc12,70,n,n,n,x
O=c1nc(N/N=C/C=C/c2ccccc2)cn[nH]1,98.2,n,n,n,x
COc1ccccc1NC(=O)c1ccccc1Nc1ccccc1,n,n,n,n,x
COc1ccc(-c2sc3cc(OC)c(OC)cc3c2-c2ccc(O)cc2)cc1,n,50.9,n,n,n
CN1C(=O)c2cccc3c(Cl)ccc(c23)C1=O,n,n,n,n,x
N#C/C(=C\c1ccc(-c2ccc(C(=O)O)cc2)o1)c1nc2ccccc2[nH]1,n,x,n,141,x
O=C(Nc1nc2ccc(S(=O)(=O)N3CCCC3)cc2s1)c1ccccn1,65,n,n,n,x
CCC(CC)c1nnc(NC(=O)CSCC(=O)Nc2cc(C)on2)s1,n,n,n,n,x
CCOc1ccccc1Nc1nc(-c2sc(NC(=O)c3ccco3)nc2C)cs1,n,n,n,n,x
O=C1O/C(=C/c2ccccc2)c2ccccc21,n,n,n,n,x
Cc1ccccc1-n1c(C)nnc1SCC(=O)N(C)C1CCS(=O)(=O)C1 (stereo unspecified),n,n,15,n,x
CCCN(CC(=O)Nc1ccccc1C)C(=O)COC(=O)c1cnc(C)cn1,n,x,n,n,x
CC1(C)CC(=O)C(=Cc2cn(-c3ccccc3)nc2-c2ccc(Cl)cc2)C(=O)C1,n,63.0,n,58.2,83.4
C[C@@H]1CC=C[C@H]2[C@H]1C(=O)N(Cc1ccccc1)[C@H]2c1ccc2ccccc2c1Br,n,43.1,n,n,n
COc1ccc([N+](=O)[O-])cc1NC(=O)CSCc1ccccc1,n,n,n,n,x
CCc1cccc(CC)c1-n1c(SCC(=O)N2CCc3ccccc3C2)nnc1-c1cccnc1,n,44.6,n,n,64.5
CC(C)(C)c1nc(NC(=O)Nc2ccccc2)sc1Br,n,44.1,n,n,n
NC(=O)c1ccc(C2SCC(=O)N2Cc2ccccc2)cc1 (stereo unspecified),78,n,n,n,x
CC1N=C2c3ccccc3N=C(SCc3cc(=O)n4cc(Cl)ccc4n3)N2C1=O (stereo unspecified),n,52.0,n,n,n
COc1cccc(NCc2cc(=O)oc3cc(C)c(C(C)C)cc23)c1,n,n,n,n,x
CN(CC(=O)Nc1cccc(F)c1)C(=O)CCCNC(=O)c1ccc(Cl)cc1,n,n,n,n,x
COc1ccc(C=C2C=C(C(C)(C)C)C(=O)C(C(C)(C)C)=C2)cc1OC,n,40.6,n,n,n
SMILES,CRFR2-BP antag,NTR1 ag,V-ATPase pHluor,CRFBP-R2 agonist,NTR1 ag conf
C[C@H]1CN([C@@H](C)CO)C(=O)CCCn2nncc2CO[C@@H]1CN(C)C(=O)c1ccc2ccn(C)c2c1,n,x,n,n,x
O=C(Nc1ccccn1)C1CCN(S(=O)(=O)c2ccc3ccccc3c2)CC1,59,n,n,n,x
CC(C)c1nnc(NC(=O)CCC(=O)NC2CCCCCCC2)s1,n,n,n,n,x
CC(=O)c1ccc(N2CCN(C(=O)c3cccc(Oc4ccccc4)c3)CC2)cc1,78,n,n,n,x
O=C(/C=C\c1ccccc1OC(=O)c1ccccc1F)c1cc2ccccc2o1,n,67,n,n,74
CC(=O)Nc1ccc(S(=O)(=O)N(C)CC(=O)N(C)Cc2sccc2C)cc1,n,n,n,n,x
O=C(Nc1ccccc1)c1ccc[nH]1,n,n,n,n,x
Cc1nn(-c2ccccc2)nc1C(N)=O,n,n,n,n,x
N#CC1=C(c2ccccc2)/C(=C/c2ccccc2)OC1=O,n,65.8,n,n,87.4
O=C(Nc1ccc(Cl)c(S(=O)(=O)N2CCOCC2)c1)c1ccncc1,n,n,n,n,x
O=[N+]([O-])c1ccccc1OCc1nc(-c2cccs2)no1,n,n,n,n,x
CC1(C)CC(=O)C(=Cc2cn(CCC#N)nc2-c2ccc(Cl)cc2)C(=O)C1,n,n,n,n,x
Cc1ccc(NC(=O)CSC2=C(C#N)C(c3ccco3)CC(=O)N2)cc1 (stereo unspecified),109,n,n,n,x
CCOc1cc(N2CCOCC2)c(OCC)cc1NC(=O)c1nn(CC)c(=O)c2ccccc12,n,44.8,n,n,n
O=C(NCCc1ccccc1)c1ccc([N+](=O)[O-])cc1,n,n,n,n,x
Nc1nc(N)c(C=Nc2ccc(Br)cc2)c(Nc2ccc(Br)cc2)n1,n,59.4,n,n,n
CC(C)OCCCn1c(-c2ccc(Br)cc2)c[nH]c1=S,n,n,n,n,x
C[C@@H](NC(=O)c1[nH]cnc1C(=O)Nc1ccc(Cl)cc1)c1ccccc1,n,44,n,n,54
COc1ccc(C=NNc2nc3ccccc3s2)cc1,n,x,n,n,x
CCc1nc2ccccc2c(C(=O)OCC(=O)Nc2cccc(S(=O)(=O)N3CCOCC3)c2)c1C,n,59.8,n,n,65.2
CS(=O)(=O)N1N=C(c2cccs2)CC1c1ccc(Cl)o1 (stereo unspecified),n,n,n,n,x
CC(=O)Nc1ccc(S(=O)(=O)N2CCC(c3nnc(-c4ccc(C)cc4)o3)CC2)cc1,77,n,n,n,x
Cc1occc1C(=O)N=Nc1c(O)[nH]c2ccc(Br)cc12,x,n,x,x,x
CNCC(=O)O,77,n,n,n,x
CN(C)c1nc(NCc2ccccc2)nc(SCC(=O)Nc2ccccc2Cl)n1,58,n,n,n,x
SMILES,CRFR2-BP antag,NTR1 ag,V-ATPase pHluor,CRFBP-R2 agonist,NTR1 ag conf
O=C1C2CCCN2C(=O)N1CCCCN1CCN(c2cccc(Cl)c2)CC1 (stereo unspecified),n,n,n,n,x
CCOc1ccc(S(=O)(=O)N2CCN(Cc3ccc4c(c3)OCO4)CC2)cc1OCC,n,n,n,n,x
O=[N+]([O-])c1ccc(COc2ccc(-c3[nH]ncc3-c3ccccc3)c(O)c2)cc1,n,41.5,n,n,n
CC(=O)N1CCN(C(=O)c2cc(S(=O)(=O)Nc3ccc(S(C)(=O)=O)cc3)ccc2Cl)CC1,n,n,n,n,x
C=CCSc1nc2c(c(=O)[nH]1)C(c1ccccc1)C(C#N)=C(N)O2 (stereo unspecified),n,n,n,n,x
Cc1cc(C)c(C#N)c(SCc2ccccc2F)n1,n,n,14,n,x
O=C1c2ccc(Cl)cc2S(=O)(=O)c2cccc(C(=O)N3CCC(Cc4ccccc4)CC3)c21,n,52.4,n,n,80.4
Cc1ccc(OCC(=O)N/N=C2\CC(=O)CC(C)(C)C2)c(Br)c1,n,n,n,n,x
Cc1ccc2[nH]c(C)c(/C=N/Nc3nc4ccccc4s3)c2c1,n,40.9,n,n,n
COc1ccccc1-c1cn[nH]c1-c1ccc(OCc2ccc(F)cc2)cc1O,n,40.5,n,n,n

# Compound activity as filed in PubChem BioAssay.
